In all, about 310,000 compounds went through this assay and about 14,000 (4.5%) showed an effect of 50% or more. Effects have a minus sign here. This is one part of a sample in which strong results are shown more often than they occur.
target: human ether-à-go-go-related gene (hERG) potassium channel (human, UniProt Q12809); test: primary screen, population patch clamp on CHO cells stably expressing hERG; higher = less effect of the substance
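Note: peak tail current of the secondary pulse compared with the same well before compound.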

human ether-à-go-go-related gene (hERG) potassium channel, sequence (Q12809 whole entry, looked up): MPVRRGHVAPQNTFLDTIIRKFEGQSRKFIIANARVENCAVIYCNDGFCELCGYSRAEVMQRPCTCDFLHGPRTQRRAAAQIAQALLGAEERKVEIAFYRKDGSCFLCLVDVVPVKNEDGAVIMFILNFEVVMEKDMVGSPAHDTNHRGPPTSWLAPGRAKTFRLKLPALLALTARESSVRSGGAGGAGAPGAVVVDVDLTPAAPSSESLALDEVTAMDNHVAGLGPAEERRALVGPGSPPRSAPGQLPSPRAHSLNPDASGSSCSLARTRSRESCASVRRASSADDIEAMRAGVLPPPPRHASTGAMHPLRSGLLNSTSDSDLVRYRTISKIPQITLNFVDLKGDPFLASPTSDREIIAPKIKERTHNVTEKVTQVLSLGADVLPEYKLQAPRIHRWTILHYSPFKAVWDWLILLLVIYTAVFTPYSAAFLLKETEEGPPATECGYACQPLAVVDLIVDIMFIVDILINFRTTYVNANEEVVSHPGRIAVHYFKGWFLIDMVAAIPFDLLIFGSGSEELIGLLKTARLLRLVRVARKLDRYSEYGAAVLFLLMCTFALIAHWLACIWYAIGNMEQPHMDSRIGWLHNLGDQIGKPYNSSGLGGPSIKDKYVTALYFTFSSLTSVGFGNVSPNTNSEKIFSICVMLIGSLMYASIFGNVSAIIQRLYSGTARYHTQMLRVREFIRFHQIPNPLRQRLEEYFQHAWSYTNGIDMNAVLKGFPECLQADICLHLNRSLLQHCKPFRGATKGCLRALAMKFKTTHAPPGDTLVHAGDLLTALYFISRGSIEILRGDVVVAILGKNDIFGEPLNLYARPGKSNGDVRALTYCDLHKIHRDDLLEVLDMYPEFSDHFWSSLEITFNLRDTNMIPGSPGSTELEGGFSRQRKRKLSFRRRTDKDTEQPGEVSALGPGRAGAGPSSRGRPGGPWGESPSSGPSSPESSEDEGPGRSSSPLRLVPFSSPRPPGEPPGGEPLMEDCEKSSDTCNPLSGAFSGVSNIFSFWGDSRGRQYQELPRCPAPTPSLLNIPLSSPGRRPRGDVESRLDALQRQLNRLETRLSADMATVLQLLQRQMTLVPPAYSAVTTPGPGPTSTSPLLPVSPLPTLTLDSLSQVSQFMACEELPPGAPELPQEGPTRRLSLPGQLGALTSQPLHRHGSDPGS

| SMILES | hERG current change (%, negative = inhibition) at 10uM [%] |
| --- | --- |
| O=C(Cc1c[nH]c2ccccc12)NCc1ccc2c(c1)OCO2 | 19.4 |
| O=C(NC(=S)Nc1ccc(CN2CCCCC2)cc1)c1cc2ccccc2o1 | -24.3 |
| COc1ccccc1NC(=O)Cn1c([N+](=O)[O-])cnc1C | 11 |
| CC(C)(C)c1ccccc1NC(=O)CN1C(=O)NC2(CCCC2)C1=O | 1.01 |
| CN(CCOc1ccc(Cl)cc1)CC(=O)Nc1ccc(OC(F)F)cc1 | -71.4 |
| CC(=O)Nc1ccc(NS(=O)(=O)c2ccccc2)cc1 | 17.1 |
| CCOc1ccc(C(=O)N2CCN(CCc3ccccc3)CC2)cc1OCC | -78.8 |
| COC(=O)c1ccccc1NC(=O)CN1CCC(n2nnc3cc(F)ccc32)CC1 | -14.3 |
| CC1CCN(c2ccccc2NC(=S)NC(=O)c2cccs2)CC1 | -50.2 |
| CCCOc1ccc(N2C(=O)CC(N3CCN(c4ccc([N+](=O)[O-])cc4)CC3)C2=O)cc1 (stereo not drawn) | -73.8 |
| C=CCN(c1ccccc1)S(=O)(=O)c1cccc(C(=O)NC2CCC(O)CC2)c1 (stereo not drawn) | -7.48 |
| CCN(CC(=O)NCc1ccc(Cl)cc1)C(=O)c1ccc(S(=O)(=O)NCc2ccco2)cc1 | -54.9 |
| CCN(CC)C(=O)Cn1cc(C(=O)C(=O)N2CCN(c3ccc(OC)cc3)CC2)c2ccccc21 | 16.1 |
| CCn1c(=NC(=O)CS(=O)(=O)c2ccc(C)cc2)sc2cccc(OC)c21 | -0.869 |
| CC(=O)NCCC(=O)Nc1cc(S(=O)(=O)N2CCCCC2)ccc1N1CCCCC1 | -5.37 |
| Cc1ccc(C(=O)Nc2cccc(C(F)(F)F)c2)cc1NC(=O)c1nccnc1N | 8.61 |
| COc1cccc(NC(=O)Cn2cc(C(=O)C3CC3)c3ccccc32)c1 | 0.319 |
| CC(C)(C)c1ccc(NC(=O)CN2C(=O)NC(C)(C3CC3)C2=O)cc1 (stereo not drawn) | -25.5 |
| O=C(Nc1nccs1)c1cccc(NC(=O)C(F)(F)F)c1 | -5.07 |
| CCOC(=O)c1nnn(-c2nonc2N)c1CN(CC)CC | -7.44 |
| O=C(Nc1cc(C(=O)N2CCCC2)ccc1N1CCCC1)c1ccccc1F | -74.6 |
| CC(NC(=O)c1ccc(CS(C)(=O)=O)cc1)c1ccc(-n2ccnc2)cc1 (stereo not drawn) | -1.32 |

| SMILES | hERG current change (%, negative = inhibition) at 10uM [%] |
| --- | --- |
| Cc1ccc(CN2CCCC(C(=O)c3ccc4c(c3)OCO4)C2)cc1C (stereo not drawn) | -64.6 |
| COc1ccc(CCNCc2ccsc2)cc1OC | 1.86 |
| CCC(=O)N1CCCc2cc(S(=O)(=O)N3CCN(c4ccccc4F)CC3)ccc21 | -23.7 |
| CCN1CCN(C(c2cccs2)C(C)NC(=O)c2ccccc2)CC1 (stereo not drawn) | -1.79 |
| Cc1ccc(Nc2cc(C)nc(N3CCOCC3)n2)cc1 | 6.18 |
| CCC(=O)Nc1ccc(NC(=S)NC(=O)c2cc3ccccc3o2)cc1 | 7.15 |
| COc1ccc(Nc2nc(N)nc(CSC(=S)N3CCN(C)CC3)n2)cc1 | -12.5 |
| CCO[C@@H]1OC(C(=O)O)=C[C@H](c2coc3ccccc3c2=O)[C@H]1CCCO | 18.9 |
| O=S(=O)(c1cccc(-c2cn3cc(Cl)ccc3n2)c1)N1CCOCC1 | -23.1 |
| CCCCN1C(=O)C(=O)N(CC(=O)Nc2cc(S(=O)(=O)N(C)C)ccc2C)C1=O | 6.6 |
| Cc1ccc(C)c(NS(=O)(=O)c2cc(C(=O)NCc3ccco3)ccc2C)c1 | -52.3 |
| CCOC(=O)c1cc(NC(=O)CNCC(c2ccccc2)N(C)C)cc(C(=O)OCC)c1.O=C(O)C(=O)O (stereo not drawn) | -57.7 |
| CCN(CC)c1ccc(C(=O)NC(=S)Nc2cc(S(=O)(=O)N3CCOCC3)ccc2-n2cncn2)cc1 | -7.1 |
| CCc1ccccc1S(=O)(=O)Cc1ccc(C(=O)NCC2CCCO2)o1 (stereo not drawn) | -23 |
| Cc1nc(SCC(=O)c2ccc(F)cc2)c([N+](=O)[O-])[nH]1 | 27.3 |
| CC(=O)n1cc([C@@H]2C=C(C(=O)N3CCN(Cc4ccccc4)CC3)O[C@H](OCc3ccc(CO)cc3)C2)c2ccccc21 | -10.1 |
| Cc1ccccc1C(=O)c1ccc2c(c1)n(C)c(=O)n2C | 2.11 |
| Cc1ccc(NC(=O)CCCn2nc(C)c3c(C)n(-c4ccccc4)nc3c2=O)cc1C | 24.6 |
| CCCCn1c(O)c(C=Nc2c(C)n(C)n(-c3ccccc3)c2=O)c(=O)[nH]c1=O | 4.96 |
| CN1CCN(Cc2nnc(-c3ccccc3)o2)CC1 | 22.7 |
| O=C(CN1CC[n+]2c(-c3cccs3)csc21)c1ccc(-c2ccccc2)cc1.[Br-] | -54.3 |
| O=C(NCC1CCCCC1)c1cccc(Br)c1 | -3.31 |

| SMILES | hERG current change (%, negative = inhibition) at 10uM [%] |
| --- | --- |
| O=C(COc1ncnc2ccc(Br)cc12)NC1CCCC1 | 2.91 |
| CCCCn1c(SCC(=O)NCCOC)nc2ccc(N3CCOCC3)cc2c1=O | -2.94 |
| Cc1ccc2c(c1)c1nnc(SCC(=O)N3CCN(c4ccc(F)cc4)CC3)nc1n2CC(=O)O | -63.1 |
| CC(NC(=O)CSc1nnc(CC(=O)Nc2ccc(Cl)c(Cl)c2)n1C)c1ccccc1 (stereo not drawn) | 4.55 |
| CCOC(=O)Cn1cnc2c(cnn2-c2ccc(Cl)cc2)c1=O | -4.32 |
| COc1ccc(Cl)cc1Nc1nc(NCCO)nc(N2CCCCC2)n1 | -3.45 |
| OCCC1CN(Cc2cc(F)ccc2-n2cccn2)CCN1Cc1ccc(F)cc1 (stereo not drawn) | -62.5 |
| O=C(Nc1cccc(S(=O)(=O)N2CCOCC2)c1)[C@@H]1CCCN1S(=O)(=O)c1ccc(Cl)cc1 | -62.8 |
| Cc1c(C(=O)NN2CCOCC2)oc2c1ccc1ccccc12 | 2.24 |
| CCc1ccc(N(CC(=O)Nc2ccccc2C(=O)N2CCCC2)S(C)(=O)=O)cc1 | -10.6 |
| C=CCNC(=O)CSc1nc2ccccc2c(=O)n1CCc1ccc(OC)c(OC)c1 | -15.4 |
| Cc1cccc(-n2nnc(C(=O)NCc3ccco3)c2N)c1 | -10.2 |
| CCCC12CN3CCN(CC(C3)/C1=N\NC(=O)c1ccc(C(C)(C)C)cc1)C2 | -14.4 |
| COc1ccc(C2CC(c3ccc(F)cc3)n3nc(NS(C)(=O)=O)nc3N2)cc1 (stereo not drawn) | 8.06 |
| COc1ccc(CCNC(=O)Cn2nc(C)n3nc(-c4ccccc4)cc3c2=O)cc1OC | 2 |
| Cl.O=C(O)CCNc1nc(-c2ccccc2)nc2ccccc12 | 2.17 |
| CCOC(=O)NC(c1ccc(C(C)C)cc1)C(Cl)(Cl)Cl (stereo not drawn) | 1.44 |
| CCCNC(=O)N1CCC(Cc2ccccc2)CC1 | 16.6 |
| COC(=O)c1cccc(N(CC(=O)NC2CCCC2)C(=O)CNC(=O)c2cccs2)c1 | -1.26 |
| CN(CC1COc2ccccc2O1)C(=O)c1ccc(Cl)c(S(=O)(=O)N2CCCCCC2)c1 (stereo not drawn) | -25.8 |
| Br.C=CCN1CCc2cccc3c2[C@H]1Cc1ccc(O)c(O)c1-3 | -19.3 |
| COc1ccc(N2CCN(S(=O)(=O)/C=C/c3ccccc3)CC2)cc1 | 1.54 |

| SMILES | hERG current change (%, negative = inhibition) at 10uM [%] |
| --- | --- |
| Cc1ccc(Cn2c(C(CO)Nc3nc(-c4ccc(Cl)c([N+](=O)[O-])c4)cs3)nc3ccccc32)cc1 (stereo not drawn) | 7.56 |
| Cc1ccc(NC(=O)Nn2cnnc2)c(C)c1 | 1.62 |
| O=[N+]([O-])c1ccc(C(=S)N2CCN(Cc3ccccc3)CC2)cc1 | -57.6 |
| CCc1ccc(C(=O)COC(=O)c2cnccn2)cc1 | 0.242 |
| C=CCn1c(SC2CCOC2=O)nc2sc(C)c(C)c2c1=O (stereo not drawn) | -11.2 |
| CCOc1ccc(NC(=O)CN(C)C(=O)Cn2cnc3c2c(=O)n(C)c(=O)n3C)cc1OCC | 5.62 |
| COc1cccc(C2CC(c3cccc(OC)c3)n3nc(N)nc3N2)c1 (stereo not drawn) | -4.11 |
| COc1ccc(S(=O)(=O)N2CCC3(CC2)CC(=O)c2ccccc2O3)cc1C | -3.6 |
| CC1=CC(=O)c2c(O)ccc(O)c2C1=O | -42.6 |
| CN(C)S(=O)(=O)N1CCN(C(=O)c2ccccc2)CC1 | 8.25 |
| Cc1ccc(-n2nc3c(c2NC(=O)CC(C)C)CS(=O)(=O)C3)c(C)c1 | 25 |
| O=C(Nc1ccc(S(=O)(=O)NCc2ccco2)cc1)c1ccc2ccccc2n1 | -0.235 |
| Cc1ccc(Nc2nc(C(=O)NCc3ccco3)cs2)cc1 | -13.5 |
| Cc1sc2nc(CN3CCCCC3)nc(Cl)c2c1C | -24.5 |
| CC(C)(C)n1nnnc1C(c1ccc(C(F)(F)F)cc1)N(Cc1ccc(F)cc1)Cc1ccco1 (stereo not drawn) | 8.86 |
| S=C(NCc1ccco1)Nc1ccccc1Cl | -52 |
| CCN(CC)S(=O)(=O)c1ccc2c(c1)c(=O)c(C(=O)NCCCN(C)c1ccccc1)cn2C | -12.2 |
| O=C(COC(=O)c1cc(NS(=O)(=O)c2cccs2)ccc1O)Nc1ccc(F)c(F)c1F | 4.87 |
| O=c1[nH]c(N/N=C/c2ccccc2)nc2ccccc12 | -14.9 |
| Cc1cccc2nc(Cn3c(=O)n(CCCC(=O)NCc4ccco4)c(=O)c4ccccc43)cc(=O)n12 | -23 |
| CCOC(=O)N1CCN(CC(=O)Nc2ccc(F)cc2)CC1 | -82 |
